# Most compounds without a hit are left out; they make up all but 9% or so of the library.
# ALDH1A1 inh: ALDH1A1 (human) enzyme inhibition; Purified ALDH1A1, NADH fluorescence, propionaldehyde substrate; P00352; 7.3% of 220,000 active; AID 1030; Potency, µM (highest dose often 75.3 µM), for inactives: at the highest dose activity, negative = inhibition, hits mostly inhibitors; active = well fitted inhibition curve with a large enough effect, not every such curve was filed as active; inconclusive = small, poorly fitted or top-dose-only effect, or another doubt; inactive = no such curve, though single readings can be large or run the other way;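 note: plate controls were no enzyme wells and a reference inhibitor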
# Target sequence (P00352 whole entry, looked up): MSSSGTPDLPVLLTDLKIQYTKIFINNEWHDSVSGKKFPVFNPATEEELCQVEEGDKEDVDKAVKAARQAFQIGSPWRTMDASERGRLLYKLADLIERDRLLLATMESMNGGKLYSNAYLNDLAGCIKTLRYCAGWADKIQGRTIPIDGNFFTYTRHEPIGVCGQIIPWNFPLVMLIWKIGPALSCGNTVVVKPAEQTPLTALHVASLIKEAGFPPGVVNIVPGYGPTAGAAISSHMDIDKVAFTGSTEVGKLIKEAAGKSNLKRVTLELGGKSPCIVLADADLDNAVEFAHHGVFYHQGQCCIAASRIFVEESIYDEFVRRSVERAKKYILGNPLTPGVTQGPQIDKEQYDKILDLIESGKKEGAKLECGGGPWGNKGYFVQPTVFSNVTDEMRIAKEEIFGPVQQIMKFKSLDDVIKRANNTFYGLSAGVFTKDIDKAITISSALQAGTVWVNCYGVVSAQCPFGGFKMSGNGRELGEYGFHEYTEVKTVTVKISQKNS
# HTT aggregate: mutant huntingtin aggregation inhibition; Potency, µM (titrated, usually from 46.1 µM), inactives show top-dose activity change, negative = inhibition, most hits filed as inhibitors; PC12 HttQ103-GFP aggregates, Acumen cytometry, 40 h; AID 1688; 1.1% of 220,000 active; note: % is set by controls: 0 for no effect and ±100 for the full control effect; nearly all actives have a fitted effect of over 60% in size
#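 Compounds (qHTS titration) were added to PC12 cells expressing an ecdysone-driven HTT exon 1 Q103–GFP fusion after induction with 100 nM tebufenozide. Aggregate formation was measured as GFP objects in cell lysates.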
# HTT cytoprotect: protects HTT-Q103 PC12 cells, measured by ATP. PC12 HTT-Q103 induced, cytoprotection, ATP luminescence, 40 h. Potency, µM (titrated, usually from 56.4 µM), for inactives: cytoprotection (ATP increase), hits mostly activators. 0.14% of 230,000 active. AID 1471; note: % of control where 0% means no effect; nearly all actives have a fitted effect of over 45% in size
#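 Compounds added alongside 100 nM tebufenozide, which induces toxic Q103 huntingtin exon 1-GFP in stable PC12 cells; surviving cells quantified by luminescent ATP measurement. Medium: phenol red-free DMEM, 5% equine and 5% calf serum.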
# Luc counter: blocks Kinase-Glo luciferase, a counter-screen artifact | Q27757 | Kinase-Glo luciferase, ATP luminescence, 8 min | Potency, µM (highest dose often 38.3 µM), for inactives: at the highest dose activity change, negative = inhibition, usual class: inhibitors | 0.28% of 200,000 active | AID 1379; note: % is set by controls: 0 for no effect and ±100 for the full control effect; nearly all actives have a fitted effect of over 60% in size
#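 Luminescence was the read-out, taken after 8-minute incubation at ambient temperature. Luciferase turned over luciferin with 10 uM ATP in imidazole pH 7.2 buffer containing KCl, MgCl2, Tween 20 and BSA.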
# HPGD block: HPGD (human) dehydrogenase inhibition; purified HPGD, NADH fluorescence kinetic, PGE2 substrate; 4.3% of 150,000 active; Potency, µM, for the others: top-dose activity change, negative = inhibition, most hits filed as inhibitors; active = well fitted inhibition curve with a large enough effect, not every such curve was filed as active; inconclusive = small, poorly fitted or top-dose-only effect, or another doubt; inactive = no such curve, though single readings can be large or run the other way; note: % is set by controls: 0 for no effect and ±100 for the full control effect
# Target sequence (P15428 whole entry, looked up): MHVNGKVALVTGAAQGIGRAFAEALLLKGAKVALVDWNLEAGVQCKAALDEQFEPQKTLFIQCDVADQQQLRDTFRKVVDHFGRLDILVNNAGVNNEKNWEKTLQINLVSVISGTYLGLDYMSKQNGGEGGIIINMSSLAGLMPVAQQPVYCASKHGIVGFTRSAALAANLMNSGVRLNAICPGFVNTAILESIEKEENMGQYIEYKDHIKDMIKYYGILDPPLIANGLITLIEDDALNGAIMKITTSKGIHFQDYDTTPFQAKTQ
#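 20 nM HPGD preincubated 15 min at room temperature with compound in 50 mM Tris-HCl pH 8, 0.01% Tween 20. Started with 1 mM NAD+ and 30 uM prostaglandin E2; NADH fluorescence (360/450 nm) read 5 times over 30-s intervals, last minus first.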
# Lamin A splicing: LMNA splicing modulation; HeLa LMNA splicing GFP/RFP minigene ratio, 48 h; Potency, µM (doses to about 46.1 µM), for inactives: at the highest dose ratio change, negative = inhibition, usual class: inhibitors; 0.01% of 200,000 active; active = well fitted inhibition curve with a large enough effect in the signal ratio, with a control signal flat, not every such curve was filed as active; inconclusive = small, poorly fitted or top-dose-only effect, or effect the other way, or a change in a side signal; the % refers to the signal ratio; note: % is set by controls: 0 for no effect and ±100 for the full control effect
#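 S3 HeLa cells stably expressing lamin A-EGFP splicing minigene plus DsRed2, 600 cells/well, 48 h compound exposure at 37C. Laser-scanning cytometry; analysed as GFP (500-530 nm)/RFP (575-640 nm) total intensity ratio; 0.5% DMSO vehicle.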
# Numbers without * were called inactive; u = inconclusive; x = not tested or not shown; [ ] = another dose, or the depositor's remark. Unless noted, calls come from the whole dose curve; as a rule, active = well fitted curve in the direction sought with a large enough effect; inconclusive = small, poorly fitted or top-dose-only effect, or another doubt; inactive = no such curve, though single readings can be large; an effect the other way counts as inactive or inconclusive. Potency is the fitted concentration of half-maximal effect.
SMILES,ALDH1A1 inh,HTT aggregate,HTT cytoprotect,Luc counter,HPGD block,Lamin A splicing
COc1ccc(NC(=O)C2CCN(C(=O)c3ccccc3)CC2)c(OC)c1,1.6µM*,16%,8%,0%,-13%,15%
CCN(CC)C(=O)c1cc2sc3ccccc3c2s1,u,-14%,-15%,-1%,7.9µM*,u
CCN(CC)c1ccc2c(c1)C(=O)N(C)C2=O,u,13%,-11%[1.9 µM],-3%,18µM*,10%
c1ccc(OCc2nn3c(Cn4nnc5ccccc54)nnc3s2)cc1,7.9µM*,10%,-15%,-2%,8.9µM*,22%
COc1ccc(N(CC(=O)Nc2nc3ccc(C)cc3s2)S(=O)(=O)c2c(C)nn(C)c2C)cc1,-11%,-23%,-13%,0%,-16%,-18%
COc1ccc(CCN2C(=O)c3cccc4c(C(=O)N5CCCCC5)ccc(c34)C2=O)cc1OC,10µM*,u,-18%[10 µM],0%,13µM*,u
COc1cccc(-c2cc3nc(-c4ccccc4)cc(N4CCC5(CC4)OCCO5)n3n2)c1,u,-4%,-3%[10 µM],0%,u,2%
O=C(c1cc(Br)ccc1O)c1cc(Br)ccc1O,-2%[13.5 µM],x,3%[10 µM],-3%[7.66 µM],2.8µM*,x
CN(C)C=NC(=O)c1cc(C(=O)c2ccc(Cl)cc2)c[nH]1,-3%,u,-27%[10 µM],0%,x,x
Cc1ccc2occ(/C=N/NC(=O)[C@@H](N)Cc3ccccc3)c(=O)c2c1,x,-9%[9.22 µM],19%[10 µM],x,x,x
COC(=O)c1ccc(NC(=O)C2C3CCC(C3)C2C(=O)O)cc1 (configuration not stated),u,-10%,-8%,1%,-14%,5%
Cc1cccc(NC(=O)CN2C(=O)S/C(=C\c3ccc(-c4cccc(C(=O)O)c4C)o3)C2=O)c1,-10%,-25%,-13%,2%,x,x
CS(=O)(=O)N(CC(=O)Nc1ccccc1C(=O)N1CCCC1)c1cccc([N+](=O)[O-])c1,16µM*,-5%[9.22 µM],-34%,0%,x,-14%[46 µM]
CN(C)S(=O)(=O)c1ccc(Nc2nc(C3CC3)nc3c2nnn3Cc2ccccc2Cl)cc1,u,-27%,12%[10 µM],5%,u,u
CCONc1ncnc2nonc12,12%,0%,x,-1%,-20%,0%
Cc1ccc(C2CC(=O)N(c3ccc(F)cc3)C3=C2C(=O)CCC3)cc1 (configuration not stated),-12%,6%,-13%,-2%,-13%,-3%
CN(C)c1ccc(/C=N\NC(=O)c2csnn2)cc1,1µM*,9%,-44%,u,-17%,-7%
O=C(CC1(O)C(=O)Nc2cc(Cl)cc(Cl)c21)c1ccncc1 (configuration not stated),13µM*,5%,-14%[10 µM],4%,-12%,-15%
Cc1cc(C)nc(-n2ncc3c2CCCC3=O)n1,0%,u,25µM*,1%,x,x
COc1ccc2c(c1)nc(SCC(=O)c1ccc(Br)s1)n2C,28µM*,3%,u,-8%,u,-2%
Cc1cccc(NC(=O)CSc2nc3ccc(NC(=O)c4ccccc4)cc3s2)c1,x,x,x,x,x,31%[46 µM]
CC1CC(C)CN(C(=O)c2ccc(CSc3nc4ccncc4[nH]3)cc2)C1 (configuration not stated),0%,-23%,x,1%,5.6µM*,u
O=C(NCc1ccco1)c1cc2nc(C3CC3)cc(C(F)(F)F)n2n1,u,-2%,-8%,6%,18µM*,u
O=C(COC(=O)C12CC3CC(CC(C3)C1)C2)NC12CC3CC(CC(C3)C1)C2,14µM*,15%,-3%,-1%,-26%,22%[0.0737 µM]
Clc1ncnc2scc(C3COc4ccccc4O3)c12 (configuration not stated),18µM*,u,-22%[10 µM],-2%,28µM*,-18%
SMILES,ALDH1A1 inh,HTT aggregate,HTT cytoprotect,Luc counter,HPGD block,Lamin A splicing
CCCCCN1C(C)=CC(=C(C#N)C#N)C=C1C,u,7%,-15%,-1%,x,16%[46 µM]
CCCCn1c(SCC(=O)N2c3ccccc3Sc3ccccc32)nc2c1c(=O)n(C)c(=O)n2C,u,-12%,-14%[10 µM],5%,-19%,-27%
O=c1c(/C=N/OCc2ccc(Cl)cc2Cl)c[nH]n1-c1cccc(Cl)n1,4%,10µM*,-101%,1%,x,-29%[9.22 µM]
CCOc1ccc(N=C2C(=O)N(CN3CCOCC3)c3ccccc32)cc1,u,-5%,-19%,0%,-12%,-1%
Cc1cccn2c(=O)c(C=O)c(N3CCN(c4ccccc4)CC3)nc12,u,7%,9%[10 µM],-2%,x,x
COc1ccc(C2NC(=S)NC3=C2CCCC3=C2SCCS2)cc1 (configuration not stated),u,-7%,u,2%,x,-9%[9.22 µM]
CCn1cnc2sc(C(=O)Oc3ccc(Br)cc3)c(C)c2c1=O,14%,0%,-27%,-3%,x,x
O=C(NCc1ccco1)c1scc2c1OCCO2,22µM*,5%,7%,-10%,-29%,4%
Cc1ccc(-n2c(C)nn(CC3CC3)c2=O)cc1,9%,10%,u,5%,x,x
CCN(CC)c1ccc(/C=C/C(=O)c2ccc(Br)cc2)cc1,u,-8%,6%[10 µM],2%,-4%,-24%
Cc1onc(-c2ccccc2Cl)c1C(=O)NC(=S)Nc1ccc(C(C)C)cc1,20µM*,8%[9.22 µM],11%[10 µM],x,x,-5%[46 µM]
C=CCn1c(SCCN2CCOCC2)nc2c1c(=O)[nH]c(=O)n2C,-6%,-12%,3%[10 µM],1%,-19%,-19%
Cc1ccc(Sc2ccc(NC(=O)CCl)cc2)c(C)c1,-6%,-4%,-6%[10 µM],-6%,11µM*,-8%
Nc1cc(N2CCCCC2)c([N+](=O)[O-])cc1Cl,3.5µM*,9%,25%[10 µM],1%,-23%,-1%
O=C(C(Cc1ccccc1)n1cccc1)N1CCCCCC1 (configuration not stated),-2%,2%,1%,3%,28µM*,-6%
CCOc1ccc(C(=O)Nc2cc(-c3nc4ccccc4[nH]3)ccc2Cl)cc1[N+](=O)[O-],-4%,13µM*,-8%[10 µM],-5%,u,7%
N=c1scc(-c2ccccc2)n1/N=C/c1ccco1,22µM*,3%,-15%[10 µM],-8%,-27%,-3%
Oc1ccc(/C=N/N=C(c2ccccc2)c2ccccc2)c(O)c1O,7.1µM*,u,11%[10 µM],5%,16µM*,u
COC(=O)[C@@H]1C[C@H]1[C@@H](NC(=O)c1cccnc1)c1ccccc1,3%,x,-7%,0%,-3%,x
Cc1ccc(N/C(N)=N/c2nc(C)cc(N3CCCCC3)n2)c(C)c1,-1%,13µM*,-44%,-2%,x,x
C/C(=N/Nc1ccc(C)cc1)C1(C)N(O)C(C)(C)C(c2ccco2)=[N+]1[O-] (configuration not stated),25µM*,-12%,-33%,-3%,x,-6%[46 µM]
CCN(CC)CCSc1nnc(Nc2ccccc2)n1-c1ccccc1,1%,13%,-11%,2%,x,-9%[46 µM]
